PLK1 PBD block = qHTS for Inhibitors of PLK1-PDB (polo-like kinase 1 - polo-box domain): Primary Screen; Serine/threonine-protein kinase PLK1 (Homo sapiens), P53350; Plk1 PBD binding of FITC phosphopeptide, fluorescence polarization; Potency, µM, for the others: max response, negative = inhibition, actives largely listed as inhibitors; 2.8% of 360,000 active; AID 720504, 2013; note: potency is the fitted concentration of half-maximal effect; series mostly up to about 57 µM; % is set by controls: 0 for no effect and ±100 for the full control effect; nearly all actives have a fitted effect of over 65% in size
Target sequence (P53350 whole entry, looked up, the tested form may be a part): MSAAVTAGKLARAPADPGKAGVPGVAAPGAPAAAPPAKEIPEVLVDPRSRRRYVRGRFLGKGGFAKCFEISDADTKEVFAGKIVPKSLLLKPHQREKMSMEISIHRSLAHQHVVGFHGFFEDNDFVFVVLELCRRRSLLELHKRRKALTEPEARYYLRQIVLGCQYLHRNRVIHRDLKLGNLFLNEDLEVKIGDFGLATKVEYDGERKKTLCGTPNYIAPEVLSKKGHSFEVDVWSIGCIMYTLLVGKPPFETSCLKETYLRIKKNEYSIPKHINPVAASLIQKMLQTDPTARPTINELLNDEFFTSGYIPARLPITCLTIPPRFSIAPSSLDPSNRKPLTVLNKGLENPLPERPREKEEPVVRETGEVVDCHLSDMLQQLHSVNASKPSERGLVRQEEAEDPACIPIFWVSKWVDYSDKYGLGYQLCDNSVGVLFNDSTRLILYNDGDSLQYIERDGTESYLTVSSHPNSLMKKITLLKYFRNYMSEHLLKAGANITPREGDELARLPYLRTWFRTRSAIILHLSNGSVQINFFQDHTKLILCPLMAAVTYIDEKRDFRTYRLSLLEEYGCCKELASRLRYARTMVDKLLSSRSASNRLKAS
JMJD2A Tudor inh = qHTS Assay for Inhibitors of JMJD2A-Tudor Domain; AlphaScreen JMJD2A-Tudor / H3K4me3 peptide binding; Potency, µM (doses to about 114 µM), without a hit: at the highest dose activity change, negative = inhibition, most hits filed as inhibitors; 4.4% of 390,000 active; note: potency is the fitted concentration of half-maximal effect; % is set by controls: 0 for no effect and ±100 for the full control effect; nearly all actives have a fitted effect of over 50% in size
BAZ2B inh = qHTS Assay for Inhibitors of BAZ2B | Bromodomain adjacent to zinc finger domain protein 2B (Homo sapiens), Q9UIF8 | AlphaScreen BAZ2B-H3K14Ac peptide displacement | Potency, µM (highest dose often 114 µM), inactives show at the top dose activity change, negative = inhibition, most hits filed as inhibitors | 4.4% of 360,000 active | AID 504333, 2011; note: potency is the fitted concentration of half-maximal effect; % is set by controls: 0 for no effect and ±100 for the full control effect; nearly all actives have a fitted effect of over 60% in size
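AlphaScreen luminescence quantifies BAZ2B engagement of H3K14Ac peptide; the protein and biotinylated peptide are both at 50 nM final, buffer PBS pH 7.4 with 0.01% Tween-20, all steps at room temperature.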
PI5P4Ka inh = qHTS for Inhibitors of phosphatidylinositol 5-phosphate 4-kinase (PI5P4K); max response, %; PI5P4Kalpha enzyme, ADP-Glo luminescence, 60 min; stronger effect = lower value; 1.2% of 330,000 active; Phosphatidylinositol 5-phosphate 4-kinase type-2 alpha (Homo sapiens), P48426; AID 652105, 2013; active = max response of -50% or lower; inconclusive = between -30% and -50%; inactive = -30% or higher; note: value at the top dose of about 77 µM; % is set by controls: 0 for no effect and ±100 for the full control effect
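Controls without substrate or without enzyme flank wells where PI5P4Kalpha converts substrate using 5 microM ATP (final). Incubation lasts 60 minutes at room temperature; ADP formed is read by ADP-Glo luminescence.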
HP1b binding inh = HTS for Inhibitors of HP1-beta Chromodomain Interactions with Methylated Histone Tails | Potency, µM (highest dose often 114 µM), inactives show top-dose activity change, negative = inhibition, hits mostly inhibitors | AlphaScreen HP1-beta / biotin-H3K9me3 peptide binding | AID 540317, 2011 | 0.56% of 390,000 active; note: potency is the fitted concentration of half-maximal effect; nearly all actives have a fitted effect of over 70% in size
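HP1-beta protein (50 nM final) preincubated 30 min at room temperature with biotinylated H3(1-18)K9me3 peptide (50 nM) in PBS pH 7.4, 0.01% Tween-20, then compound added for 30 min. AlphaScreen streptavidin donor/nickel chelate acceptor beads (10 ug/mL final), 30 min dark, luminescence read.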
G9a block = qHTS Assay for Inhibitors of Histone Lysine Methyltransferase G9a | Potency, µM (top dose mostly 102 µM), inactives show at the top dose activity, negative = inhibition, hits mostly inhibitors | 8.8% of 350,000 active | Histone-lysine N-methyltransferase EHMT2 (Homo sapiens), Q96KQ7 | G9a H3K9 monomethylation, AlphaScreen, 2 h | AID 504332, 2011; note: potency is the fitted concentration of half-maximal effect; % is set by controls: 0 for no effect and ±100 for the full control effect; nearly all actives have a fitted effect of over 75% in size
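Compounds were preincubated with 20 nM G9a for 15 min, after which biotinylated H3K9 peptide (500 nM) and SAM (20 uM) started a 2 h room-temperature reaction. Monomethylated product was quantified by antibody-based AlphaScreen chemiluminescence.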
Active calls of the source: *; ? = inconclusive; / = not tested or not shown; ! = not confirmed by another sample; [ ] = remark or other dose. A selection: hits, their analogues and other compounds. The true share with any hit is near 12%. Unless noted, calls come from the whole dose curve; as a rule, active = well fitted curve in the direction sought with a large enough effect; inconclusive = small, poorly fitted or top-dose-only effect, or another doubt; inactive = no such curve, though single readings can be large; an effect the other way counts as inactive or inconclusive.

SMILES | PLK1 PBD block | JMJD2A Tudor inh | BAZ2B inh | PI5P4Ka inh | HP1b binding inh | G9a block
Cn1c(=O)[nH]c(=O)c2c1nc(N1CCCCC1)n2C/C=N/Nc1ccc(C(=O)O)cc1 | -23% | -4%[11.4 µM] | -18% | 1 | 36% | 71µM*
Cc1cc(C)c2nc(NNC(=O)c3ccc(S(=O)(=O)N4CC(C)CC(C)C4)cc3)sc2c1 (configuration not stated) | -21% | 16µM* | 10µM* | 1 | -12% | 28µM*
N=C1/C(=C\c2ccc(Br)o2)C(=O)N=C2SC(CC(=O)N3CCOCC3)=NN12 | -28% | 89µM* | 50µM* | ? | 23% | 13%[12.7 µM]
CN(CC(=O)Nc1ccccc1C(F)(F)F)C(=O)C1=COCCO1 | 0% | 5% | 1% | -1 | 19% | 7%[0.501 µM]
Nc1ccc2nc3c(=O)n(CCc4ccccc4)c(=O)[nH]c3nc2c1 | 4.2µM* | 0% | 7% | -63* | 25% | /
N#Cc1c(NC(=O)Cn2nc(C(F)(F)F)c3c2CCCC3)sc2c1CCC2 | 3µM* | ? | 79µM* | ? | 32µM* | 2.8µM*
CC(Oc1ccc(F)cc1)C(=O)Nc1cccc(-c2nn[nH]n2)c1 (configuration not stated) | 21µM* | -23% | -17% | -23 | 0% | 25µM*
Cc1c(Nc2nc(-c3ccc(Cl)cc3)cs2)c(=O)n(-c2ccccc2)n1C | -8% | ? | -35% | -3 | -30% | -49%[59 µM]
Oc1ccc(-c2csc(-c3cccnc3)n2)cc1O | -16% | 7.1µM* | 45µM* | -16 | 79µM* | /
COc1ccc(-n2nnc(-c3nc(-c4ccc5c(c4)OCO5)no3)c2C)cc1Cl | / | -6% | 1% | / | 20% | 5%[59 µM]
Cc1ccccc1NC(=O)c1cc(-c2ccco2)nc2ccccc12 | ? | 20µM* | / | ? | ? | /
Cc1ccc(-n2c(C)n[nH]c2=S)cc1 | -7% | 10µM* | 4% | -24 | 42% | 22µM*
Cc1ccc(/C=C/C(=O)Nc2sc(C)c(C)c2C(=O)OC(C)C)o1 | -4% | -21% | 10% | -5 | 8% | -4%[59 µM]
Cc1ccc(CNC(=O)C2CCN(S(=O)(=O)N3CC(C)CC(C)C3)CC2)cc1 (configuration not stated) | -8% | -12% | -11% | -7 | 18% | -5%
CCOC(=O)c1cc(-c2ccccc2)sc1NC(=O)c1ccc(OC)c(OC)c1 | 4.7µM* | ? | 9% | ? | ? | 3.5µM*
O=S(=O)(c1ccc(NC(=S)NCc2ccco2)cc1)N1CCCCC1 | -14% | -31% | -38% | 5 | -7% | 56µM*
Cc1ccc(C)c(-n2c(C)cc(/C=N/NC(=O)c3c(C)nc4cc(C)ccn34)c2C)c1 | 1% | 40µM* | -9% | -10 | -12% | ?
COCCNC(=O)CCCC(=O)NCCOC | -21% | 25µM* | 8% | 0 | 51% | 20%[59 µM]
N#CC1=C2SCN(C3CCCCC3)CN2C(=O)CC1c1ccc(Cl)cc1 (configuration not stated) | / | 16µM* | / | / | ? | 2µM*
O=S(=O)(c1ccccc1)c1nc(-c2ccco2)oc1NCCN1CCOCC1 | -9% | 1% | -31% | / | 36% | ?
Cc1ccc(NC(=O)C2C3CCCCC32)cc1[N+](=O)[O-] (configuration not stated) | 3% | ? | 20µM* | -4 | -8% | /
Cc1ccc(C(=O)NNC(=O)CSc2nnc3c(n2)[nH]c2ccc(F)cc23)cc1 | ? | 20µM* | ? | / | -41% | /
Cc1c(NC(=O)c2cc3ccccc3o2)c(=O)n(-c2ccccc2)n1C | -3% | -7% | 16% | -4 | 17% | -44%[59 µM]
COc1ccc(C(=O)Nc2nc(-c3nnn(-c4ccc(C(C)C)cc4)c3C)ns2)cc1 | / | -17% | -1% | / | -10% | 7%[59 µM]
CC(=O)Nc1ccc(S(=O)(=O)NC(CC(=O)N(C)Cc2ccccc2)C(C)C)cc1 (configuration not stated) | 3.4µM* | ? | 12% | -53* | -8% | -5%
SMILES | PLK1 PBD block | JMJD2A Tudor inh | BAZ2B inh | PI5P4Ka inh | HP1b binding inh | G9a block
O=C(O)C1=NN(c2ccccc2)C(=O)CC1 | 4% | -3% | ? | -4 | 29% | -2%
CCOC(=O)COc1ccc2c(=O)cc(-c3ccccc3)oc2c1 | 0% | -9% | 2% | -2 | 30% | /
Cc1ccccc1CSc1nc(-c2cccc(F)c2)nc2c1Cc1c(CO)cnc(C)c1O2 | / | -5% | -12% | / | 33% | -9%[59 µM]
Cc1ccc(C(=O)NCCn2ccc3ccccc32)cc1[N+](=O)[O-] | -25% | 79µM* | / | 2 | -15% | -44%
COc1ccc(OC)c(C2C(C#N)=C(N)Oc3c2c(C)nn3-c2cccc(Cl)c2)c1 (configuration not stated) | 24µM* | 50µM* | 40µM* | / | -38% | 40µM*
COc1ccc(N=Cc2c(O)c3ccccc3oc2=O)cc1 | 9% | 1% | 2% | -4 | 27% | ?
Cc1ccc(NC(=O)COC(=O)/C=C/c2cccc(Cl)c2)cc1S(=O)(=O)N1CCOCC1 | -1% | -22% | 7% | -1 | 19% | 40µM*
Cc1ccc(Cn2c(=N)n(CC(=O)c3ccc([N+](=O)[O-])cc3)c3ccccc32)cc1 | -7% | -30% | -23% | -10 | 7% | 50µM*
CC(C(=O)Nc1ccc(O)cc1)c1cccc(C(=O)c2ccccc2)c1 (configuration not stated) | 12µM* | -15%[11.4 µM] | ? | -23 | -20% | /
O=C1Nc2ccccc2/C1=C/c1ccccc1Cl | 1% | -23% | -30% | -1 | -2% | 5%
O=C(O)c1ccccn1 | -10% | 4µM* | 2.8µM* | 4 | 27% | 0.56µM*!
COc1ccc(C(=O)NCc2ccc3c(c2)OCO3)c(OC)c1 | 27µM* | ? | -3% | -9 | -3% | /
C=CS(=O)(=O)c1ccc(Oc2ccc(S(=O)(=O)C=C)cc2)cc1 | 24µM* | -12% | -3% | -7 | 9% | ?
COc1ccccc1CNCc1cc(Br)ccc1OC | -8% | ? | 56µM* | 2 | -33% | 8.9µM*
O=C(NCc1ccc2c(c1)CCN2C(=O)c1ccccc1)Nc1cccc(C(F)(F)F)c1 | / | -20% | -1% | / | 1%[57 µM] | -13%[59 µM]

Screens: PubChem BioAssay, National Center for Advancing Translational Sciences (NCATS)
